Results as given in PubChem BioAssay (Tox21).
Unmarked numbers belong to inactive results. Records with an inconclusive call do not appear. Where a call stands in place of a potency, no number is given. Calls of active or inactive are those of the source. The call rests on the fitted dose curve; in most records, active means well fitted curve in the direction sought with a large enough effect in the repeat runs; inconclusive means weak or mixed curves; inactive means no such curve, though single readings can be large; an effect the other way counts as inactive or inconclusive.

What was measured:
[1] = A CellTox Green Cytotoxicity Assay to monitor cytotoxicity in HepG2 cells - 24 hour (AID 1224878); further: nearly all actives have a fitted effect of over 45% in size; further: potency means the concentration at half of the fitted maximal effect
In short: (§1)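 Cells and non-lytic dye reagent are dispensed together (600 HepG2 cells/well) and incubated 5 h before DMSO compound transfer. Kinetic fluorescence is then recorded in the same wells during 40 h at 37 C.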

[2] = A CellTox Green Cytotoxicity Assay to monitor cytotoxicity in HepG2 cells - 40 hour (AID 1224879); further: nearly all actives have a fitted effect of over 40% in size; further: potency means the concentration at half of the fitted maximal effect
In short: as §1

[3] = qHTS RealTime-Glo MT Cell Viability Assay in HEK293 cells - 0 hour (AID 1224880); further: top concentration of the series differs between compounds; nearly all actives have a fitted effect of over 45% in size
In short: (§2)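 Real-time viability in HEK293: signal arises when living cells convert a prosubstrate for NanoLuc in the medium, so luminescence tracks viable cell number. Compound (23 nL, DMSO) added 5 h post-seeding; kinetic reads at 0–40 h, 37 C.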

[4] = A CellTox Green Cytotoxicity Assay to monitor cytotoxicity in HEK293 cells - 32 hour (AID 1224881); further: nearly all actives have a fitted effect of over 40% in size; further: potency means the concentration at half of the fitted maximal effect
In short: (§3)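 Cells (HEK293, 600/well) and dye reagent are dispensed together. After 5 h at 37 C, 23 nL compound is pinned in. Plates stay at 37 C for 40 h with fluorescence read at 0h, 8h, 16h, 24h, 32h and 40h.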

[5] = A CellTox Green Cytotoxicity Assay to monitor cytotoxicity in HepG2 cells - 0 hour (AID 1224882); further: nearly all actives have a fitted effect of over 35% in size; further: potency means the concentration at half of the fitted maximal effect
In short: as §1

[6] = A CellTox Green Cytotoxicity Assay to monitor cytotoxicity in HepG2 cells - 32 hour (AID 1224883); further: nearly all actives have a fitted effect of over 50% in size; further: potency means the concentration at half of the fitted maximal effect
In short: as §1

[7] = A CellTox Green Cytotoxicity Assay to monitor cytotoxicity in HEK293 cells - 8 hour (AID 1224884); further: nearly all actives have a fitted effect of over 35% in size; further: potency means the concentration at half of the fitted maximal effect
In short: as §3

[8] = qHTS RealTime-Glo MT Cell Viability Assay in HepG2 cells - 16 hour (AID 1224885); further: nearly all actives have a fitted effect of over 50% in size
In short: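 Viability was tracked continuously by NanoLuc luminescence from prosubstrate reduced by living HepG2 cells, at successive time points over 40 h of compound exposure. Cells with reagent were preincubated 5 h at 37 °C before compound addition.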

[9] = qHTS RealTime-Glo MT Cell Viability Assay in HEK293 cells - 24 hour (AID 1224886); further: top concentration of the series differs between compounds; nearly all actives have a fitted effect of over 50% in size
In short: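 Viability tracked continuously by luminescence as live cells reduce a prosubstrate for NanoLuc; HEK293 cells preincubated 5 h, compound-treated at 37 C, and read at 0, 8, 16, 24, 32 and 40 h.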

[10] = qHTS RealTime-Glo MT Cell Viability Assay in HEK293 cells - 8 hour (AID 1224887); further: top concentration of the series differs between compounds; nearly all actives have a fitted effect of over 50% in size
In short: as §2

SMILES: CCCCCCCCCOC(=O)CCCCC(=O)OCCCCCCC
- Potency [1]: 24.5 µM (active)
- Potency [2]: 24.5 µM (active)
- Potency [3]: inactive
- Potency [4]: 24.5 µM (active)
- Potency [5]: 27.5 µM (active)
- Potency [6]: 24.5 µM (active)
- Potency [7]: 38.9 µM (active)
- outcome [8]: inactive
- Potency [9]: inactive
- Potency [10]: inactive

SMILES: CC(=O)OC(C)=O
- Potency [1]: inactive
- Potency [2]: inactive
- Potency [3]: inactive
- Potency [4]: inactive
- Potency [5]: inactive
- Potency [6]: inactive
- Potency [7]: inactive
- outcome [8]: inactive
- Potency [9]: inactive
- Potency [10]: inactive

SMILES: N#Cc1cscn1
- Potency [1]: inactive
- Potency [2]: inactive
- Potency [3]: inactive
- Potency [4]: inactive
- Potency [5]: inactive
- Potency [6]: inactive
- Potency [7]: inactive
- outcome [8]: inactive
- Potency [9]: inactive
- Potency [10]: inactive

SMILES: O=Cc1cc2ccccc2o1
- Potency [1]: inactive
- Potency [2]: inactive
- Potency [3]: inactive
- Potency [4]: inactive
- Potency [5]: inactive
- Potency [6]: inactive
- Potency [7]: inactive
- outcome [8]: inactive
- Potency [9]: inactive
- Potency [10]: inactive

SMILES: CCCCOC(=O)[C@H](C)O
- Potency [1]: inactive
- Potency [2]: inactive
- Potency [3]: inactive
- Potency [4]: inactive
- Potency [5]: inactive
- Potency [6]: inactive
- Potency [7]: inactive
- outcome [8]: inactive
- Potency [9]: inactive
- Potency [10]: inactive

SMILES: CCCC(CC)c1ccccc1 (stereo not drawn)
- Potency [1]: inactive
- Potency [2]: inactive
- Potency [3]: inactive
- Potency [4]: inactive
- Potency [5]: inactive
- Potency [6]: inactive
- Potency [7]: inactive
- outcome [8]: inactive
- Potency [9]: inactive
- Potency [10]: inactive

SMILES: COC(C)(OC)OC
- Potency [1]: inactive
- Potency [2]: inactive
- Potency [3]: inactive
- Potency [4]: inactive
- Potency [5]: inactive
- Potency [6]: inactive
- Potency [7]: inactive
- outcome [8]: inactive
- Potency [9]: inactive
- Potency [10]: inactive

SMILES: COC(=O)CCCCC(CCSS/C(CCO)=C(\C)N(C=O)Cc1cnc(C)nc1N)SC(C)=O (stereo not drawn)
- Potency [1]: inactive
- Potency [2]: inactive
- Potency [3]: inactive
- Potency [4]: inactive
- Potency [5]: inactive
- Potency [6]: inactive
- Potency [7]: inactive
- outcome [8]: inactive
- Potency [9]: inactive
- Potency [10]: inactive

SMILES: C=C(C)C1CC=C(C)C(=O)C1 (stereo not drawn)
- Potency [1]: inactive
- Potency [2]: inactive
- Potency [3]: inactive
- Potency [4]: inactive
- Potency [5]: inactive
- Potency [6]: inactive
- Potency [7]: inactive
- outcome [8]: inactive
- Potency [9]: inactive
- Potency [10]: inactive

SMILES: CCOc1ccccc1OCC1CNCCO1 (stereo not drawn)
- Potency [1]: inactive
- Potency [2]: inactive
- Potency [3]: inactive
- Potency [4]: inactive
- Potency [5]: inactive
- Potency [6]: inactive
- Potency [7]: inactive
- outcome [8]: inactive
- Potency [9]: inactive
- Potency [10]: inactive

SMILES: C=CC/C=C/C
- Potency [1]: inactive
- Potency [2]: inactive
- Potency [3]: inactive
- Potency [4]: inactive
- Potency [5]: inactive
- Potency [6]: inactive
- Potency [7]: inactive
- outcome [8]: inactive
- Potency [9]: inactive
- Potency [10]: inactive

SMILES: O=C(O)CONC(=O)c1ccccc1
- Potency [1]: inactive
- Potency [2]: inactive
- Potency [3]: inactive
- Potency [4]: inactive
- Potency [5]: inactive
- Potency [6]: inactive
- Potency [7]: inactive
- outcome [8]: inactive
- Potency [9]: inactive
- Potency [10]: inactive

SMILES: C/C(=C1\CCOC(=O)S1)N(C=O)Cc1cnc(C)nc1N
- Potency [1]: inactive
- Potency [2]: inactive
- Potency [3]: inactive
- Potency [4]: inactive
- Potency [5]: inactive
- Potency [6]: inactive
- Potency [7]: inactive
- outcome [8]: inactive
- Potency [9]: inactive
- Potency [10]: inactive

SMILES: Cc1c(C(=O)c2c[nH]n(C)c2=O)ccc(S(C)(=O)=O)c1C1=NOCC1
- Potency [1]: inactive
- Potency [2]: inactive
- Potency [3]: inactive
- Potency [4]: inactive
- Potency [5]: inactive
- Potency [6]: inactive
- Potency [7]: inactive
- outcome [8]: inactive
- Potency [9]: inactive
- Potency [10]: inactive

SMILES: CC(=O)CC(=O)OC(C)(C)C
- Potency [1]: inactive
- Potency [2]: inactive
- Potency [3]: inactive
- Potency [4]: inactive
- Potency [5]: inactive
- Potency [6]: inactive
- outcome [8]: inactive
- Potency [9]: inactive
- Potency [10]: inactive

SMILES: O=C1c2ccccc2C(=O)c2cc(Cl)ccc21
- cytotoxicity [1]: 0.241% [at 6.97 µM]
- cytotoxicity increase [2]: 1.15% [at 6.97 µM]
- activity change, negative = cytotoxicity [3]: 3.49% [at 6.97 µM]
- cytotoxicity increase [4]: -1.78% [at 6.97 µM]
- cytotoxicity [5]: 3.98% [at 6.97 µM]
- cytotoxicity increase [6]: 0.512% [at 6.97 µM]
- cytotoxicity increase [7]: -6.44% [at 6.97 µM]
- activity change, negative = cytotoxic [8]: 1.7% [at 6.97 µM]
- activity change, negative = cytotoxicity [9]: 2.92% [at 6.97 µM]
- activity change, negative = cytotoxicity [10]: 6.4% [at 6.97 µM]

SMILES: CC1OCCC1=O (stereo not drawn)
- Potency [1]: inactive
- Potency [2]: inactive
- Potency [3]: inactive
- Potency [4]: inactive
- Potency [5]: inactive
- Potency [6]: inactive
- Potency [7]: inactive
- outcome [8]: inactive
- Potency [9]: inactive
- Potency [10]: inactive

SMILES: CCOCCOCC
- Potency [1]: inactive
- Potency [2]: inactive
- Potency [3]: inactive
- Potency [4]: inactive
- Potency [5]: inactive
- Potency [7]: inactive
- outcome [8]: inactive
- Potency [9]: inactive
- Potency [10]: inactive

SMILES: CCn1cc(C(=O)O)c(=O)c2cnc(N3CCCC3)nc21
- cytotoxicity [1]: 0.605% [at 6.97 µM]
- cytotoxicity increase [2]: 2.25% [at 6.97 µM]
- activity change, negative = cytotoxicity [3]: 0.136% [at 6.97 µM]
- cytotoxicity increase [4]: 4.33% [at 6.97 µM]
- cytotoxicity [5]: 3.1% [at 6.97 µM]
- cytotoxicity increase [6]: -0.981% [at 6.97 µM]
- cytotoxicity increase [7]: 0.169% [at 6.97 µM]
- activity change, negative = cytotoxic [8]: 2.96% [at 6.97 µM]
- activity change, negative = cytotoxicity [9]: 7.35% [at 6.97 µM]
- activity change, negative = cytotoxicity [10]: 10.5% [at 6.97 µM]

SMILES: CN1C[C@@H]2C[C@H]1CN2c1cc2c(cc1F)c(=O)c(C(=O)O)cn2C1CC1
- cytotoxicity [1]: 0.282% [at 15.8 µM]
- cytotoxicity increase [2]: 4.83% [at 15.8 µM]
- activity change, negative = cytotoxicity [3]: -2.3% [at 15.8 µM]
- cytotoxicity increase [4]: -7.04% [at 15.8 µM]
- cytotoxicity [5]: 2.16% [at 15.8 µM]
- cytotoxicity increase [6]: 0.396% [at 15.8 µM]
- cytotoxicity increase [7]: -14% [at 15.8 µM]
- activity change, negative = cytotoxic [8]: 6.14% [at 15.8 µM]
- activity change, negative = cytotoxicity [9]: 4.15% [at 15.8 µM]
- activity change, negative = cytotoxicity [10]: 0.091% [at 15.8 µM]
